Test results published in the supplement of paper PMC10338343.
± gives the standard deviation.

What follows are sequences tested on MILI (PIWIL2) piRISC loaded with piRNA #1 (26 nt) (assay: pre-steady-state target cleavage rate (min^-1); guide: piRNA #1 5'p-UGAGGUAGUAGGUUGUAUAGUAUCCA; MIWI and MILI are mouse PIWI proteins and EfPiwi is from a freshwater sponge; tags in brackets are library labels; higher = faster piRNA-guided slicing of the target). Settings: auxiliary factor: 500 nM mouse GTSF1.
Method: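 Cleave-'n-Seq: a library of target RNAs (target site embedded in constant flanks, ACAGCATTCCGCGTTAGTGATATCCG... 5' flank; DNA-blocked outside the site) at 0.1 nM was incubated with 1 nM active mouse MILI or MIWI piRISC (synthetic 5'-monophosphorylated piRNA guide) with or without 500 nM mouse GTSF1 at 33 °C for 1 min to 16 h. Uncleaved targets were sequenced and normalised to non-target controls, and the pooled three trials were fitted to a burst-and-steady-state model to give the pre-steady-state cleavage rate (min^-1; k3 is constrained to at most 1e-4). Sequence is the target site only; target names encode pairing extent (gX:gY) and contiguous / 1-mismatch / 2-mismatch / bulge geometry. Fits with R² ≤ 0 are excluded.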

Sequence	pre-steady-state target cleavage rate
GGAGAGGAAACUAUACAACCUACUACCUGA	0.047 ± 0.014
GGAGAGAAUACUAUACAACCUACUACCUCA	0.177 ± 0.01
GGAGACCAUACUAUUACAACCUACUACCUCA	0.161 ± 0.013
GGAGACCUAUGUAUACAACCUAGCUACCUCA	0.00713 ± 0.0027
GGAGUGGCUACUAUACAACCUACUACCUCA	0.19 ± 0.012
GGAGUGGAUACUAAACAACCUACUACCUCA	0.168 ± 0.0092
GGAGACCUAUCUAUACAACCUACUACCGUCA	0.141 ± 0.019
GGAGAGGAUACUAUAGUACCUACUACCUCA	0.159 ± 0.012
GGAGACCAUACUAUACAAGCUACUAGCUCA	0.0756 ± 0.022
GGAGAGGAUACUAUACAACCUACUACCACA	0.171 ± 0.017
GGAGACCUAACUAUACAACCUACAACCACA	0.0203 ± 0.012
GGAGACCUAAGUAUACAACCUACUACCUGA	0.0424 ± 0.0093
GGAGACCUUUCUAUACAACCUACUACGUCA	0.0394 ± 0.0068
GGAGACCUAUGUAAACAACCUACUACCUCA	0.0131 ± 0.0032
GGAGACCAUAGUAUUCAACCUACUACCUCA	0.11 ± 0.013
GGAGACCUAUGAUAUGAACCUAGAUGGAGA [g9:g14:cont:t1A]	< 0.0001
GGAGACCUAACUAUACAACCUACUACCCCA	0.195 ± 0.058
GGAGACCUAUGAUAUGAAACUACUACCUCA	< 0.0001
GGAGUGGAUCCUAUACAACCUACUACCUCA	0.156 ± 0.027
GGAGACCUUACAAUACAUCCUACUACCUCA	0.232 ± 0.021

Sequence	pre-steady-state target cleavage rate
GGAGUGGAUACUUUACAACCUACUACCACA	0.0946 ± 0.011
GGAGACCUUACUAAACAACCUACUACGUCA	0.0571 ± 0.01
GGAGACCUAUCUAUACAAGGAUGAUGGAGA [g13:g20:cont:t1A]	< 0.0001
GGAGACCUUACUAUACAACCUAGUUCCUCA	0.0143 ± 0.0048
GGAGUCGAUACAAUACAACCUACUACCUCA	0.177 ± 0.012
GGAGACCUUACUAUUCAACCUACUACGUCA	0.0709 ± 0.0096
GGAGACCUAUGAUUACAACCUAUCUACCUCA	0.00755 ± 0.003
GGAGACCUAUGAUUACAAGCUAGUACCUCA	0.0146 ± 0.006
GGAGAGGAUUCUAUACAACGUACUACCUCA	0.028 ± 0.0028
GGAGUGGAUACUCAUACAACCUACUACCUCA	0.161 ± 0.012
GGAGAGGAUACUAUACAACCUACUACCUCU [g2:g25:cont:t1U]	0.238 ± 0.025
GGAGAGGAUAGUAUUCAACCUACUACCUCA	0.0731 ± 0.011
GGAGACCAUACUAUACAACCUACUACCUCC [g2:g23:cont:t1C]	0.187 ± 0.017
GGAGACCUAUGUUUACAACCUACUACGUCA	0.00415 ± 0.0018
GGAGAGGAUACUAUACAACCUACUUGCUCA	0.00476 ± 0.0029
GGAGACCUUACUAUACAAUCUACUACCUCA	0.127 ± 0.01
GGAGACCUAUGAAUCACAACCUACUACCUCA	0.0111 ± 0.0034
GGAGACCUAUGAUAUGUUCCUUCUACCUGA	< 0.0001
GGAGACCUAUCUAUCACAACCUACUACCUCA	0.0519 ± 0.01
GGAGUGGAUACUAUAGAACCUACUACGUCA	0.0161 ± 0.0041
